Columns and labels:
Assay in all cases: protein domain microarray probed with biotinylated miRNA; Domain array: 20 mM Tris-HCl pH 7.4, 200 mM KCl, 0.2 mM EDTA, 0.05% NP40, 2 ug/ul heparin, overnight 4 C. ORF array: PBS pH 7.0 with RNase inhibitor, 100 ng RNA; high values mean tight binding
Conditions in all cases: ssRNA
HUR = HUR (Homo sapiens, UniProt Q15717)
PABPC4L = PABPC4L (Homo sapiens, UniProt P0CB38)
snRNP B2 = snRNP B2 (Homo sapiens, UniProt P08579)
YTHDC1 = YTHDC1 (Homo sapiens, UniProt Q96MU7)
snRNP A = snRNP A (Homo sapiens, UniProt P09012)
snRNP A, sequence (P09012 whole entry): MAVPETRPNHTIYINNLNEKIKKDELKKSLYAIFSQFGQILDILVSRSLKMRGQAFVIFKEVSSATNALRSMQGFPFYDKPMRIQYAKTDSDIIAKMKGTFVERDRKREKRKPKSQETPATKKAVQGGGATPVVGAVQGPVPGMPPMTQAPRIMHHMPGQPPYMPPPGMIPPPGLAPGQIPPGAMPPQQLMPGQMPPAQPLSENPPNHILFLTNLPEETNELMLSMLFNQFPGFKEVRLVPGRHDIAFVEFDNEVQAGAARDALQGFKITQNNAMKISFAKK

SLIRP = SLIRP (Homo sapiens, UniProt Q9GZT3)
SF3B6 = SF3B6 (Homo sapiens, UniProt Q9Y3B4)
SF3B6, sequence (Q9Y3B4 whole entry): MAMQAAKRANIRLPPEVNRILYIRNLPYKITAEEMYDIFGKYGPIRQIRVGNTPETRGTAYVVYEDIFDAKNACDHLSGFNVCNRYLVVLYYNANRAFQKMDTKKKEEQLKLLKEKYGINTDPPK

SFRS9 = SFRS9 (Homo sapiens, UniProt Q13242)
SFRS9, sequence (Q13242 whole entry): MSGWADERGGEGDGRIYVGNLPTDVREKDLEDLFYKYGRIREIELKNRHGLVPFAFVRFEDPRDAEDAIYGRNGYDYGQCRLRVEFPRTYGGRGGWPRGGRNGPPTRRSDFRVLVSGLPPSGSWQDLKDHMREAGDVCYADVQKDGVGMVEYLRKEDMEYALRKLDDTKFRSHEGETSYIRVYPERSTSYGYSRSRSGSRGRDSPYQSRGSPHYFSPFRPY

HUR, sequence (Q15717 whole entry): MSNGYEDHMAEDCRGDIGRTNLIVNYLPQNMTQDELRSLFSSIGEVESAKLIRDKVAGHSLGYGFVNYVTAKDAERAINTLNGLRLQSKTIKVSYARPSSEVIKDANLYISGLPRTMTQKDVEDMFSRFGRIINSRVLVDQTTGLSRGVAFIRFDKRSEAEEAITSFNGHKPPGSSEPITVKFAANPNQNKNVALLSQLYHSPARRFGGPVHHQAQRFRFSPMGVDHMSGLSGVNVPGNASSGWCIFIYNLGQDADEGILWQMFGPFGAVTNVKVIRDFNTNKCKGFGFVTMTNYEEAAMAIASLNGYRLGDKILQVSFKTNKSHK
snRNP B2, sequence (P08579 whole entry): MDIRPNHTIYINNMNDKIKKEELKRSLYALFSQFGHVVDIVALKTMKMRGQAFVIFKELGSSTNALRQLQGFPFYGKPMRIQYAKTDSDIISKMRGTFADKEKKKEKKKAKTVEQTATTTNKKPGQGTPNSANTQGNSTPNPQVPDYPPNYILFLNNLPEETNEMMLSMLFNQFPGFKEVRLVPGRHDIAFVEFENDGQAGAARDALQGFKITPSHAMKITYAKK
PABPC4L, sequence (P0CB38 whole entry): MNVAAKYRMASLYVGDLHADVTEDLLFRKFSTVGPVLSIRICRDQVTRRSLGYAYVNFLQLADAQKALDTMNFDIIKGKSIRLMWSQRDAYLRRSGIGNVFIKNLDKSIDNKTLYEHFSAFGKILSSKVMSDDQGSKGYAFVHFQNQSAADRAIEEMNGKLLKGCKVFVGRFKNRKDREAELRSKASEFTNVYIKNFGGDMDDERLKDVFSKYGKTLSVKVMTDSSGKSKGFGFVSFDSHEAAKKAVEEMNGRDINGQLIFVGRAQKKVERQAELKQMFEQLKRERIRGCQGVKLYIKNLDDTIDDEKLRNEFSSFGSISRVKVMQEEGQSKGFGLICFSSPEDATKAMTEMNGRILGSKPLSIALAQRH

## CAGUGCAAUGAUGAAAGGGCAU
HUR
  binding signal: 652.6 ± 4.58 fluorescence intensity
PABPC4L
  binding signal: 380 ± 28.5 fluorescence intensity
snRNP B2
  binding signal: 164 ± 16.3 fluorescence intensity
YTHDC1
  binding signal: 64.9 ± 3.94 fluorescence intensity
snRNP A
  binding signal: 224 ± 14.6 fluorescence intensity
SLIRP
  binding signal: 55.4 ± 6.36 fluorescence intensity
SF3B6
  binding signal: 58.7 ± 1.9 fluorescence intensity
SFRS9
  binding signal: 370 ± 18.4 fluorescence intensity

## UAGCUUAUCAGACUGAUGUUGA
HUR
  binding signal: 219 ± 16.5 fluorescence intensity
snRNP B2
  binding signal: 24.4 ± 2.86 fluorescence intensity
snRNP A
  binding signal: 25.3 ± 14.1 fluorescence intensity
SLIRP
  binding signal: 24.4 ± 1.37 fluorescence intensity
SFRS9
  binding signal: 54.9 ± 6.63 fluorescence intensity

## AGAGGUAGUAGGUUGCAUAGUU
HUR
  binding signal: 1350 ± 50 fluorescence intensity
PABPC4L
  binding signal: 466 ± 20.9 fluorescence intensity
snRNP B2
  binding signal: 147 ± 5.66 fluorescence intensity
YTHDC1
  binding signal: 80.4 ± 1.63 fluorescence intensity
snRNP A
  binding signal: 342 ± 6.74 fluorescence intensity
SLIRP
  binding signal: 104 ± 2.51 fluorescence intensity
SF3B6
  binding signal: 117.8 ± 0.707 fluorescence intensity
SFRS9
  binding signal: 273 ± 31 fluorescence intensity

## UGAGGUAGUAGGUUGUGUGGUU
HUR
  binding signal: 1300 ± 85.7 fluorescence intensity
PABPC4L
  binding signal: 523 ± 82.5 fluorescence intensity
snRNP B2
  binding signal: 296 ± 33.8 fluorescence intensity
YTHDC1
  binding signal: 179 ± 8.44 fluorescence intensity
snRNP A
  binding signal: 236.6 ± 1.37 fluorescence intensity
SLIRP
  binding signal: 232 ± 20.1 fluorescence intensity
SF3B6
  binding signal: 282 ± 3.13 fluorescence intensity
SFRS9
  binding signal: 580 ± 35.6 fluorescence intensity

## UGAGGUAGUAGGUUGUAUGGUU
HUR
  binding signal: 1165 ± 9.92 fluorescence intensity
PABPC4L
  binding signal: 506 ± 42.2 fluorescence intensity
snRNP B2
  binding signal: 184 ± 4.53 fluorescence intensity
YTHDC1
  binding signal: 122.4 ± 0.332 fluorescence intensity
snRNP A
  binding signal: 372 ± 10.2 fluorescence intensity
SLIRP
  binding signal: 107 ± 4.07 fluorescence intensity
SF3B6
  binding signal: 136 ± 26.8 fluorescence intensity
SFRS9
  binding signal: 343 ± 5.06 fluorescence intensity

## UGAGGUAGUAGGUUGUAUAGUU
HUR
  binding signal: 477 ± 14 fluorescence intensity
PABPC4L
  binding signal: 129 ± 51.7 fluorescence intensity
snRNP B2
  binding signal: 43.98 ± 0.219 fluorescence intensity
YTHDC1
  binding signal: 25.3 ± 0.502 fluorescence intensity
snRNP A
  binding signal: 28 ± 0.686 fluorescence intensity
SLIRP
  binding signal: 32.41 ± 0.262 fluorescence intensity
SF3B6
  binding signal: 31.6 ± 1.95 fluorescence intensity
SFRS9
  binding signal: 37.9 ± 10.5 fluorescence intensity
